Data: PubChem BioAssay (NCI)
About 83,000 compounds went through this panel and 20% of them were active in at least one assay; those are over-represented in the sample as a whole.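 Treatment: one concentration, 48 hours, 96-well format. Scoring: percent growth, with anything below 10 considered active.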 Values without a mark were called inactive. Calls of active or inactive are those of the source.

Columns and labels:
Assay in all cases: NCI-60 one-dose screen, 48 h (100 = growth as untreated, 0 = no growth, -100 = all killed)
Conditions in all cases: 10 µM unless noted
NCI-H23 lung = system: NCI-H23 lung
NCI-H226 lung = system: NCI-H226 lung
HOP-62 NSCLC = system: HOP-62 NSCLC
NCI-H460 lung = system: NCI-H460 lung
HOP-92 NSCLC = system: HOP-92 NSCLC
NCI-H522 lung = system: NCI-H522 lung
A549/ATCC NSCLC = system: A549/ATCC NSCLC
786-0 renal = system: 786-0 renal
COLO 205 colon = system: COLO 205 colon
DU-145 prostate = system: DU-145 prostate
K-562 leukemia = system: K-562 leukemia
MALME-3M melanoma = system: MALME-3M melanoma
MDA-MB-231 breast = system: MDA-MB-231 breast
SF-268 CNS = system: SF-268 CNS
SF-295 CNS = system: SF-295 CNS
SF-539 CNS = system: SF-539 CNS
M14 melanoma = system: M14 melanoma
RXF 393 renal = system: RXF 393 renal
UACC-257 melanoma = system: UACC-257 melanoma

| Compound | growth (NCI-H23 lung) | growth (NCI-H226 lung) | growth (HOP-62 NSCLC) | growth (NCI-H460 lung) | growth (HOP-92 NSCLC) | growth (NCI-H522 lung) | growth (A549/ATCC NSCLC) | growth (786-0 renal) | growth (COLO 205 colon) | growth (DU-145 prostate) | growth (K-562 leukemia) | growth (MALME-3M melanoma) | growth (MDA-MB-231 breast) | growth (SF-268 CNS) | growth (SF-295 CNS) | growth (SF-539 CNS) | growth (M14 melanoma) | growth (RXF 393 renal) | growth (UACC-257 melanoma) |
| --- | --- | --- | --- | --- | --- | --- | --- | --- | --- | --- | --- | --- | --- | --- | --- | --- | --- | --- | --- |
| CCCCN1CCCC[C@@H]1C(=O)N[C@H](C(=O)N(C)[C@H](CCc1nc(C(=O)N[C@@H](Cc2ccccc2)C[C@H](C)C(=O)OC)cs1)C(C)C)[C@@H](C)CC | 62.6% | 84% | 56.9% | 57.5% | 22.2% | 25.1% | 58.8% | 66.8% | 22.3% | 79.2% | 34% | 48.5% | 59.6% | 64.4% | 26.3% | 84% | 48.6% | – | – |
| COC(=O)[C@@H](C)C[C@H](Cc1ccccc1)NC(=O)c1nc([C@@H](C[C@H](C(C)C)N(C)C(=O)[C@@H](NC(=O)[C@H]2CC(=O)CCN2C)C(C)C)OC(C)=O)sc1C(C)C | 26.5% | -25.2% (active) | 15.6% | 3.43% (active) | 34.8% | -30.5% (active) | 18.7% | 6.83% (active) | -39.9% (active) | -11.3% (active) | 12.3% | 44.3% | 6.36% (active) | 20% | -1.71% (active) | -18% (active) | -10.3% (active) | 6.58% (active) | 77.6% |
| C/C=C(\C)C(=O)O[C@@H]1C(O)[C@H]2OC(COC(=O)CCC(=O)CCCCCC[C@H](CCCCC)O[C@@H]3OC(C)[C@H](OC(C)=O)C(O)[C@H]3O2)[C@H]1OC(=O)/C=C/c1ccccc1 (stereo not given in full) | 37.1% | 1.09% (active) | -2.42% (active) | 15.9% | -11.4% (active) | 20.9% | 20.2% | 5.52% (active) | -2.63% (active) | 22.5% | 30.2% | 14.9% | -5.32% (active) | 18.1% | -33.6% (active) | -9.75% (active) | -13.1% (active) | – | – |
| CC[C@H](C)[C@@H]1OC(=O)C(C)(C)[C@H](O)[C@H](Cc2ccccc2)OC(=O)[C@H](C(C)C)OC(=O)[C@@H](NC(=O)c2cccc(NC=O)c2O)[C@@H](C)OC1=O | 36.4% | 51.2% | 45% | 19% | 68% | 38.9% | 49.5% | 64.5% | 43.6% | 62.7% | – | 77.4% | 59.1% | 62.1% | 28% | 52.8% | 62.8% | 87.1% | 32.3% |
| [Cl][Hg][n]1c(-c2ccco2)nc2ccccc21 | 99% | 97.5% | 115% | 96.4% | 116% | 85.7% | 100% | 107% | 121% | 97.3% | 78.8% | 119% | 100% | 105% | 106% | 99.3% | 86.1% | 104% | 103% |
